IMPase Li inh: cell-permeable IMPase inhibitors with lithium potentiation; Potency, µM (top dose mostly 59.4 µM), usual class: inhibitors; AID 1457; 0.35% of 210,000 active; CHO-M1 cells, IP1 TR-FRET (IP-One), carbachol + lithium;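 note: IP1 builds up when IMPase is blocked and the TR-FRET signal falls; nearly all actives have a fitted effect of over 50% in size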
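Test compounds were applied to CHO-M1 cells previously cultured for 16–30 h at 2000 per well. A small lithium amount accompanied them; after 30 min at 37C, IP1 was quantified by TR-FRET.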
PTAP TSG101 blk: blocks PTAP/TSG101 interaction to inhibit HIV-1 budding. Q99816. Potency, µM (series often up to 115 µM), actives largely listed as inhibitors. AID 493005. 340,000 tested, under 10 active. Fluorescence polarization, FITC-PTAP peptide / Tsg101 binding; active = well fitted inhibition curve with a large enough effect in the main read-out, with a control signal flat, not every such curve was filed as active; inconclusive = small, poorly fitted or top-dose-only effect, or effect the other way, or a change in a side signal; inactive = no such curve, though single readings can be large or run the other way
Target sequence (Q99816 whole entry, looked up): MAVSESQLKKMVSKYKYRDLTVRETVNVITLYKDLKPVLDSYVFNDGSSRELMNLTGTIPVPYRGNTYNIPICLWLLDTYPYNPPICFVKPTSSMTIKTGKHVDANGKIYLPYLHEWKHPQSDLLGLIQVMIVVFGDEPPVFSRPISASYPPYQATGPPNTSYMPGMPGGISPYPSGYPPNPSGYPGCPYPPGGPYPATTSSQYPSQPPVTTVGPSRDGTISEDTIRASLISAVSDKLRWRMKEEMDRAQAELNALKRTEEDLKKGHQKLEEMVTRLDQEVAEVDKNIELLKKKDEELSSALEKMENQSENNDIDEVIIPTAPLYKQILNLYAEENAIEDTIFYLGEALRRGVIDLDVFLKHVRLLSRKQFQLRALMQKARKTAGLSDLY
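Tsg101 binding domain (10 uM final) was mixed with compound and a FITC-labeled PTAP peptide (50 nM final) in HEPES pH 7.5 buffer with NaCl, Tween 20, EDTA and TCEP; fluorescence polarization was read after 20 min at r.t.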
A-T KAP1 phos: potential ataxia-telangiectasia treatment; F2112 A-T fibroblasts, KAP-1 phosphorylation AlphaLISA; neocarzinostatin DNA damage 30 min before lysis; Potency, µM (highest dose often 57.5 µM), usual class: activators; 0.19% of 320,000 active; note: nearly all actives have a fitted effect of over 45% in size
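ATM-like activity read as KAP-1 phosphorylation via AlphaLISA donor/acceptor antibody pairs after lysis and 6 hr at 25C. Cells were ATM-null patient fibroblasts (F2112, hTERT), dosed 60 min, then exposed to the DSB inducer NCS for 30 min.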
CBFb RUNX1 block: CBF-beta/RUNX1 interaction disruption. 230,000 tested, under 10 active. Q01196+Q13951. Potency, µM (highest dose often 59.8 µM), hits mostly inhibitors. AlphaScreen CBFb-His/RUNX1-biotin binding, biochemical
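Bead-based AlphaScreen assay; binding partners His-tagged CBF-beta and biotinylated RUNX1 at 30 nM each. Compound exposure 15 min after a 20-min protein preincubation; bead step 90 min; all steps at room temperature.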
Large screens that a line does not name were inactive. Rows were chosen to be rich in hits. Some 0.37% of all compounds tested hit in one or more screens of this group. Unless noted, calls come from the whole dose curve; as a rule, active = well fitted curve in the direction sought with a large enough effect; inconclusive = small, poorly fitted or top-dose-only effect, or another doubt; inactive = no such curve, though single readings can be large; an effect the other way counts as inactive or inconclusive.

O=C1C=C(Nc2ccccc2)c2ccccc2C1=O	A-T KAP1 phos 35µM
Cc1ccc(C(=O)[C@@H]2[C@H]3C4COC(O4)C(=O)[C@@H]3[C@H]3C=Cc4ccccc4N32)cc1 (stereo partly specified)	none (no result: PTAP TSG101 blk, A-T KAP1 phos)
CC(C)Oc1ccc(CNC(=O)Cn2c(=O)oc3ccccc32)cc1	none
COc1ccc(Br)cc1[C@H]1[C@H]2C=CC[C@@H](C)[C@@H]2C(=O)N1Cc1ccccc1	A-T KAP1 phos 40µM (no result: IMPase Li inh)
COC(=O)c1cn(NC(=O)C2CCCO2)c(=O)c2ccccc12 (stereo unspecified)	none
COc1ccc(NC2CC(=O)N(C(C)C)C2=O)cc1 (stereo unspecified)	none
CCC12CN(C(=O)c3ccc([N+](=O)[O-])cc3)CC(CC)(CN(C(=O)c3ccc([N+](=O)[O-])cc3)C1)C2=O	A-T KAP1 phos 7.1µM (no result: IMPase Li inh)
O=C(CSc1nc2ccccc2c(=O)n1Cc1ccccc1)NCc1ccco1	IMPase Li inh 10µM
CCCC(=O)Nc1nc(C)c(C(C)=O)s1	IMPase Li inh 8.9µM
CN(CC(=O)N1CCCCC1)S(=O)(=O)c1ccc(Cl)cc1	none
COc1ccc(-c2nc3cnc(N4CCOCC4)nc3n(Cc3cccs3)c2=O)cc1	IMPase Li inh 2µM (no result: PTAP TSG101 blk, A-T KAP1 phos, CBFb RUNX1 block)
Cn1cccc1C(=O)C(=O)Nc1cc(Cl)cc(Cl)c1	IMPase Li inh 14µM
Oc1cc(NCc2ccccc2)cc2cccnc12	none (no result: IMPase Li inh, PTAP TSG101 blk, CBFb RUNX1 block)
COc1ccccc1N1CCN(C(=O)CSc2ncccc2-c2nc3ccccc3[nH]2)CC1	none (no result: A-T KAP1 phos)
COc1ccccc1C1CC(c2cccs2)=Nc2ccccc2S1 (stereo unspecified)	none
N#Cc1cccc(NC(=O)N2CCCC3(CCN(C(=O)c4csnn4)CC3)C2)c1	none (no result: PTAP TSG101 blk, A-T KAP1 phos, CBFb RUNX1 block)
c1ccc2c(N3CCOCC3)nc(N3CCOCC3)nc2c1	none (no result: A-T KAP1 phos)
CCOC(=O)C(CC)(CCC(=O)O)c1csc(Nc2ccc(C)cc2)n1 (stereo unspecified)	none
OC1(CC#CCN2CCCCC2)c2ccccc2-c2ccccc21	A-T KAP1 phos 3.5µM (no result: IMPase Li inh)
COc1ccccc1C1CN(c2ccc(F)cc2F)N=C1c1cccs1 (stereo unspecified)	IMPase Li inh 14µM, CBFb RUNX1 block inconclusive (no result: A-T KAP1 phos)
CCN(CC(=O)Nc1c(F)cccc1F)C(=O)c1ccc(COc2ccccc2)o1	none (no result: IMPase Li inh, CBFb RUNX1 block)
COc1cccc(/C=N/c2nc3ccccc3n2C)c1O	none (no result: IMPase Li inh, CBFb RUNX1 block)
CCOc1cccc(NC(=O)CSc2nc(C)c3c(c2C#N)CCCC3)c1	IMPase Li inh 4µM
C=C1CCN([C@H](C(=O)OCc2ccc(C)cc2)C(C)C)S(=O)(=O)c2ccccc21	A-T KAP1 phos 40µM (no result: IMPase Li inh)
O=C(CSc1ncccc1-c1nc2ccccc2[nH]1)N1CCN(c2ccccc2F)CC1	IMPase Li inh 10µM
N=c1oc2c3c4c(cc2cc1C(=O)Nc1ccccc1)CCCN4CCC3	PTAP TSG101 blk inconclusive, A-T KAP1 phos 16µM, CBFb RUNX1 block inconclusive
O=C(O)CSCC(=O)c1ccccc1	none
CN1N=C(c2ccc(Cl)cc2)CC(c2ccc(Cl)cc2)C1=O (stereo unspecified)	none
O=C(NCCc1cccs1)C1CC(c2cccc(F)c2)=NO1 (stereo unspecified)	A-T KAP1 phos 40µM (no result: IMPase Li inh)
COc1cc2c(C(=O)NCc3ccc4c(c3)OCO4)cn(CC(C)C)c(=O)c2cc1OC	none
Cc1c(/C(O)=C2/C(=O)C(=O)N(Cc3cccnc3)C2c2cccs2)cnn1-c1ccccc1 (stereo unspecified)	IMPase Li inh 7.1µM
COc1ccc(/C=C/c2ccccc2)cc1C1C2C=CCC(C)C2C(=O)N1Cc1ccccc1 (stereo unspecified)	none (no result: IMPase Li inh, PTAP TSG101 blk, A-T KAP1 phos)
O=C(Nc1nnc(CCS(=O)(=O)c2ccc3ccccc3c2)s1)c1cccs1	IMPase Li inh 11µM
Nc1c(C(=O)Nc2ccc(F)cc2)nnn1-c1cccc(C(F)(F)F)c1	none
CN(C)c1ncc2nc(-c3cc(F)cc(F)c3)c(=O)n(Cc3cccs3)c2n1	IMPase Li inh 5.6µM (no result: PTAP TSG101 blk, A-T KAP1 phos, CBFb RUNX1 block)
CSc1nc(N2CCOCC2)nc2ccc(C)cc12	A-T KAP1 phos 28µM (no result: IMPase Li inh, CBFb RUNX1 block)
Clc1ccc(C(c2ccccc2Cl)C(Cl)Cl)cc1 (stereo unspecified)	A-T KAP1 phos 28µM, CBFb RUNX1 block inconclusive
CCCCC(=O)Nc1nc(C)c(C(C)=O)s1	none
CC(C)N1CCC(N2CCN(Cc3ccc4nsnc4c3)CC2CCO)CC1 (stereo unspecified)	none
Cc1ccc(C(=O)C2=C(O)C(=O)N(Cc3ccccc3)C2c2cccnc2)o1 (stereo unspecified)	IMPase Li inh 10µM
CC(C)n1c(=S)[nH]c2scc(-c3cccs3)c2c1=O	none (no result: IMPase Li inh, CBFb RUNX1 block)
CNC(=O)c1[nH]nc2c1CCc1cc(OC)ccc1-2	A-T KAP1 phos 10µM (no result: IMPase Li inh, CBFb RUNX1 block)
CCCCC/C=C\C/C=C\C/C=C\CC1OC1CCCC(=O)O (stereo unspecified)	none (no result: PTAP TSG101 blk, A-T KAP1 phos)
COc1ccc(-c2nc3cnc(N4CCN(C)CC4)nc3n(Cc3cccs3)c2=O)cc1	none (no result: PTAP TSG101 blk, A-T KAP1 phos, CBFb RUNX1 block)
C=C1CCN([C@@H](C)C(=O)OCc2cccc(C)c2)S(=O)(=O)c2ccccc21	CBFb RUNX1 block inconclusive (no result: IMPase Li inh)
COC(=O)CSc1cc(C)nc(NC(C)=O)n1	none
OC1(C#CCCN2CCCCC2)c2ccccc2-c2ccccc21	none
NNC(=O)c1cccc(S(=O)(=O)Nc2cc(Cl)ccc2Cl)c1	A-T KAP1 phos 28µM (no result: IMPase Li inh)
Cn1c(SCc2cccc(C#N)c2)nc2ccccc2c1=O	none (no result: IMPase Li inh, CBFb RUNX1 block)
O=C(C1=C(O)C(=O)N(c2ncccn2)C1c1ccc(Cl)cc1)c1ccco1 (stereo unspecified)	IMPase Li inh 13µM
Cc1cc(C)cc(-n2c(C)cc(C=C(C#N)C#N)c2C)c1	IMPase Li inh 10µM
O=c1c2c(-c3cccs3)csc2[nH]c(=S)n1-c1ccccc1	IMPase Li inh 10µM
N#Cc1c(N)[nH]c(=S)c(C#N)c1-c1ccccc1	IMPase Li inh 13µM
Cc1nn(C)c(C)c1NC(=O)C12CC3CC(CC(C3)C1)C2	none (no result: A-T KAP1 phos)
N#Cc1cccc(NC(=O)N2CCC3(CC2)CCN(C(=O)c2csnn2)CC3)c1	IMPase Li inh 11µM (no result: PTAP TSG101 blk, A-T KAP1 phos, CBFb RUNX1 block)
COc1ccc(NC(=O)CS(=O)CC(=O)Nc2cc(Cl)ccc2OC)cc1 (stereo unspecified)	none
COC(=O)c1cn(NC(=O)C2COc3ccccc3O2)c(=O)c2ccccc12 (stereo unspecified)	IMPase Li inh 11µM
COc1ccc(Oc2nc(SC)nc3ccccc23)cc1	IMPase Li inh 10µM
CCOC(=O)/C(C#N)=C/c1cc(C)n(-c2ccccc2)c1C	none (no result: A-T KAP1 phos)
Cc1ccc(C(C(=O)NC2CCCC2)N2CCCCC2)cc1 (stereo unspecified)	none
O=C(CNC(=S)NC(=O)c1ccc(Cl)cc1)c1ccccc1	IMPase Li inh 10µM
CC(=O)c1sc(NC(=O)COc2ccc(Cl)cc2Cl)nc1C	IMPase Li inh 10µM
Cc1ccc(C(=O)C2=C(O)C(=O)N(c3ncccn3)C2c2ccc(Cl)cc2)o1 (stereo unspecified)	IMPase Li inh 13µM
CS(=O)(=O)Nc1ccccc1C(=O)N1CCOCC1	none (no result: A-T KAP1 phos)
CCOC(=O)N1CCN(C(=O)CCc2nc3sc4c(c3c(=O)[nH]2)CCCC4)CC1	A-T KAP1 phos 10µM (no result: IMPase Li inh)
